Screening results: PubChem, several laboratories
ERb SRC1 inh = blocks coactivator binding to human estrogen receptor beta | Q92731 | TR-FRET ER-beta LBD / SRC1-Cy5 peptide binding; receptor agonist-loaded with 1 µM estradiol | inhibition, % at 25.6 µM | 1.3% of 86,000 active | AID 633;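 active = compounds whose percent inhibition of the receptor-coactivator binding signal exceeds about 50% in the single-dose screen, limit read from the data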;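 also: 0% = receptor plus peptide wells without compound and 100% = peptide-only wells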
Target sequence (Q92731 whole entry, looked up, the tested form may be a part): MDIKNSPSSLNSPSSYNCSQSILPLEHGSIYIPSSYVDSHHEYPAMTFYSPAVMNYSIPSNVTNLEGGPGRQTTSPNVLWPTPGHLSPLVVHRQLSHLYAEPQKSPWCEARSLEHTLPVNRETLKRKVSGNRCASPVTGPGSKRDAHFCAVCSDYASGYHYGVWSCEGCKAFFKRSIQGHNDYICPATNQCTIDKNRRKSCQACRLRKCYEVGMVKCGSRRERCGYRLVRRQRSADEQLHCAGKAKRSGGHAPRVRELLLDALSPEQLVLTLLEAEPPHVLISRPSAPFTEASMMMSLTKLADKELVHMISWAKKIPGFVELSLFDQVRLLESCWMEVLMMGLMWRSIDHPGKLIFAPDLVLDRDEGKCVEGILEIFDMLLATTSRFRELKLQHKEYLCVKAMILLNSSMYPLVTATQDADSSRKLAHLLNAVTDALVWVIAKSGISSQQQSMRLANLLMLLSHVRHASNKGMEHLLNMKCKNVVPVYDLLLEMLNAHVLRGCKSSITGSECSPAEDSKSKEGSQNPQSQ
Candida biofilm = kills Candida albicans biofilms; 0.14% of 85,000 active; inhibition, % at 6 µM; C. albicans biofilm + clotrimazole, Alamar Blue;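 active = inhibition above 20%; inactive = inhibition below 20%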;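 also: preformed 24 hr biofilms exposed to compound for 48 hr; 0% = biofilm without compound and 100% = blank killed by clotrimazole plus chlorhexidine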
MT1-MMP txn act = MT1-MMP promoter transcription activation | activation factor at 10 µM | 0.16% of 86,000 active | HT1080 MT1-MMP promoter luciferase reporter, luminescence, overnight; active compounds read high | AID 750;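 active = activation factor of at least 2 for MT1-MMP transcription at 10 µM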
ERa SRC1 inh = blocks coactivator binding to human estrogen receptor alpha. 1.7% of 86,000 active. inhibition, % at 25.6 µM. P03372. TR-FRET ER-alpha LBD / SRC-1 peptide, estradiol-bound; in the data active = inhibition above about 50%;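 also: 0% = receptor plus peptide control and 100% = peptide only without receptor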
ERa coact pot = ER-alpha (human) coactivator binding potentiation. 1.3% of 86,000 active. coactivator binding (% of control), % at 25.6 µM. TR-FRET ERalpha-LBD/SRC-Cy5 coactivator binding, 2 h; 100 = basal binding, no effect; in the data active = activity above about 200%;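 also: binding measured in presence of low estradiol as agonist stimulus; 0% = peptide alone without receptor and 100% = receptor with peptide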
Smad3 inh = blocks human Smad3 binding to FoxH1 peptide; inhibition, % at 25 µM; P84022; TR-FRET Smad3/Dy647-FoxH1 peptide binding, europium anti-His; 0.29% of 88,000 active;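 active = compounds that reduce the energy-transfer binding signal between the protein and its labelled peptide by more than half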;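 also: 0% = Smad3 plus labelled peptide maximal FRET and 100% = peptide-only background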
Numbers without * were called inactive; · = not tested or not shown; [ ] = remark or other dose. Compounds with a hit are over-represented: about 3.8% of the library has one in this group of screens.

SMILES	ERb SRC1 inh	Candida biofilm	MT1-MMP txn act	ERa SRC1 inh	ERa coact pot	Smad3 inh
O=C(O)c1[nH]c(=O)[nH]c(=O)c1CN1CCCCC1	·	·	·	·	·	-5.1
CCCNc1nc(N2CCOCC2)nc(N2CCOCC2)n1	54.8*	4.8	1	-2.2	132.9	9.9
CCc1nnc2sc(-c3ccc(NC(=O)c4ccc5c(c4)OCCO5)cc3)nn12	-1.5	-1.5	1	23.9	326.0*	-21.5
COC(=O)C1(CC(C)C)C=CC[N+]1(C)C (configuration not stated)	·	·	1.1	·	·	·
CC1Cc2ccccc2N1C(=O)CSc1nc2cc3c(cc2cc1C#N)OCO3 (configuration not stated)	22.9	·	1.1	23.5	298.2*[fluorescence artefact?]	4.8
CCc1nc2sc3ccccc3c(=O)c2c(=O)n1Cc1ccco1	68.0*	6.9	1	75.7*[fluorescence artefact?]	57.1	9.9
COc1ccc(NC(=O)C(C/C=C(/C)Cl)C(C)=O)cc1 (configuration not stated)	20.9	21.1*	1.1	21.8	92.3	-2.2
Cc1nnc(SCc2nnc(-c3ccccc3Br)o2)n1-c1ccccc1	27.7	-1.6	1.2	44.4	78.2	1.5
O=C(SCc1cccc2ccccc12)c1ccc(Cl)cc1	·	·	·	·	·	-7.1
Cn1cc(C(=O)c2ccc(Cl)cc2Cl)cc1C(=O)N/N=C(\N)COc1cccc(C(F)(F)F)c1	-6.2	11.5	·	-3.0	91.3	8.6
Cc1ccccc1Cn1c(=O)n(CCCC(=O)NCc2ccco2)c(=O)c2sccc21	11.9	8.2	1.2	2.6	79.6	-5.7
COc1ccc(C(=O)Nc2ccc(N3CCCC3)cc2)cc1	41.3	80.5*	1.3	84.4*[fluorescence artefact?]	23.9	-2.1
COc1ccc(Cl)cc1NC(=O)c1ocnc1C	62.4*	1.6	1	52.2*	54.6	2.5
O=C(c1ccccc1)N1CCN(C2CCCCCC2)CC1	3.2	3.9	1.3	7.2	113.2	2.9
CCOC(=O)c1c(NC(=O)CSc2nnc(-c3ccccc3)o2)sc(C(C)=O)c1C	-6.6	1.4	1	-6.1	318.8*	5.7
O=[N+]([O-])c1ccccc1N=Nc1c(O)[nH]c2ccc(S(=O)(=O)O)cc12	·	·	·	·	·	62.6*
Cc1cc(C)c(C#N)c(SCc2cc3c(cc2Cl)OCO3)n1	58.2*[fluorescence artefact?]	3.8	1.2	56.0*[fluorescence artefact?]	189.3	-3.8
CO[C@@H]1/C=C\O[C@]2(C)Oc3c(C)c(O)c4c(O)c(c(CN(C)C)c(O)c4c3C2=O)NC(=O)C(C)=C/C=C\[C@@H](C)[C@@H](O)[C@H](C)[C@@H](O)[C@H](C)[C@H](OC(C)=O)[C@@H]1C	·	·	·	·	·	4.7
Cc1ncc(CSC(=N)N)n1Cc1ccccc1	·	·	·	·	·	8.4
O=C(O)c1cccc(C[C@H](Br)C(=O)O)c1	·	·	·	·	·	12.2
Cn1c(=O)c2ncn(CC(=O)Nc3ccc4oc(-c5cccc6ccccc56)nc4c3)c2n(C)c1=O	36.5	6.1	0.9	74.9*[fluorescence artefact?]	43.9	-1.4
COc1ccc2noc3c2c1C(=O)c1ccccc1-3	·	·	1.1	·	·	·
C/C(N)=C(/C#N)C(=O)CSc1nnc(NC(C)C)s1	99.2*[fluorescence artefact?]	3.8	1.5	96.7*[fluorescence artefact?]	1.2	17.0
CCOC(=O)Cn1cnc2sc3c(c2c1=O)CCC3	70.0*	5.8	1.2	63.5*[fluorescence artefact?]	86.5	1.5
COc1ccc(-c2oc(NC(=O)CCl)c(C#N)c2-c2ccc(OC)cc2)cc1	55.0*[fluorescence artefact?]	3.3	1	7.0	55.5	-7.2
SMILES	ERb SRC1 inh	Candida biofilm	MT1-MMP txn act	ERa SRC1 inh	ERa coact pot	Smad3 inh
CCOC(=O)c1cnn2c(C(F)(F)F)cc(-c3ccccc3)nc12	-32.6	9.6	1	-21.6	109.9	20.1
Cc1cc2c(C)c(C)c(=O)[nH]c2cc1N	44.1	10.8	·	68.7*[fluorescence artefact?]	16.1	0.1
O=C1c2ccccc2C(O)(c2ncc[nH]2)N1CCc1ccccc1 (configuration not stated)	-6.3	5.3	·	5.0	103.0	1.3
COC(=O)c1cc(NC(=O)c2ccc(Cn3cc(Cl)cn3)o2)cc(C(=O)OC)c1	27.8	8.3	1.3	58.0*[fluorescence artefact?]	100.4	4.4
O=C(O)c1ccccc1C(=O)Nc1cc2c(cc1Br)-c1ccccc1C2=O	·	·	·	·	·	100.7*
COC(=O)c1ccc(-c2n[nH]c(=O)c3ccccc23)cc1	-1.9	7.5	1	1.1	296.1*[fluorescence artefact?]	0.9
Cc1conc1NC(c1cccs1)c1ccc2cccnc2c1O (configuration not stated)	46.4	16.3	0.8	56.8*[fluorescence artefact?]	66.2	-0.3
NCCN1C(=O)c2ccccc2[C@@]1(O)c1ccc(Cl)cc1	·	·	·	·	·	9.7
Cc1ncn(-c2ccccc2O)c1C	·	·	·	·	·	20.1
O=C(O)[C@H]1CCCN1Cc1ccc2c(c1)OCO2	·	·	·	·	·	-5.1
CCOC(=O)N1CCC(NC(=O)c2cnn3c(C(F)(F)F)cc(-c4cccc(OC)c4)nc23)CC1	51.2*[fluorescence artefact?]	8.4	1.1	72.0*[fluorescence artefact?]	182.8	22.9
Nc1nc(-c2ccco2)cs1	3.9	3.3	1.4	-3.9	78.7	3.0
O=C(c1ccco1)N1CCN(c2c(-c3ccccc3)c3cc(Cl)ccc3[nH]c2=O)CC1	16.1	5.5	1	24.8	223.4*[fluorescence artefact?]	8.4
O=C(c1cc2ccccc2oc1=O)N1CCN(Cc2ccc3c(c2)OCO3)CC1	-1.7	4.9	1	-0.9	91.9	-4.8
N[C@@H](CSCc1ccc(I)cc1)C(=O)O	·	·	·	·	·	-3.7
O=C(/C=C1\NC2(CCCC2)Cc2ccccc21)N1CCOCC1	82.8*[fluorescence artefact?]	3.4	1.2	-2.4	97.6	33.7
CCN1CCCCC(=N/O)/C(=N\O)CCCC1	·	·	·	·	·	3.1
Cc1ccccc1NC(=O)CSc1nnc(-c2ccccc2)n1-c1ccccc1	-4.8	2.6	1.3	1.3	401.7*[fluorescence artefact?]	15.1
O=C(NCc1cccnc1)C1c2ccccc2C(=O)N1Cc1ccccc1 (configuration not stated)	-2.1	8.4	·	-5.9	108.7	0.9
CCN(CC)S(=O)(=O)c1ccc(Nc2nc3ccccc3n3nnnc23)cc1	36.9	5.0	1.6	84.6*[fluorescence artefact?]	77.6	-4.5
COc1ccccc1C(=O)Nc1nnc(-c2ccco2)s1	13.5	5.1	1.3	11.9	242.1*	-4.3
Cc1cc(C)cc(-n2c(=O)c3sccc3n(CC(=O)NCc3ccco3)c2=O)c1	79.9*[fluorescence artefact?]	12.0	1.1	-2.0	103.5	-1.6
O=C(NCc1ccc2c(c1)OCO2)c1ccc(C2SCC(=O)N2Cc2ccco2)cc1 (configuration not stated)	32.6	3.4	0.9	42.8	214.9*[fluorescence artefact?]	4.3
O=C(NCc1ccccn1)C1CCC(=O)N1C1CCCCC1 (configuration not stated)	-4.3	3.7	·	82.3*[fluorescence artefact?]	117.9	2.5
COc1ccccc1C(=O)Oc1ccc(C(C)C)cc1	-7.0	58.0*	1.1	-7.5	90.5	8.7
O=C(NCCCCCCNC(=O)c1ccc(Br)s1)c1ccc(Br)s1	58.5*[fluorescence artefact?]	-3.8	1	82.4*[fluorescence artefact?]	416.9*	-54.9
Cc1cc(C)c(Cn2c(=O)n(CCCC(=O)NCc3ccco3)c(=O)c3sccc32)c(C)c1	19.1	-6.9	1.1	52.8*[fluorescence artefact?]	117.1	-28.9
